Bioassay records from PubChem.
Shiga inhibitor: A qHTS for Small Molecule Inhibitors of Shiga Toxin; AID 2315, 2010; Vero cells, Shiga toxin protein synthesis inhibition reporter; hit rate 9.2% among 290,000; inhibition, % at 38.7 µM; in the data active = inhibition mostly above about 28%, no sharp cut-off; inactive = mostly below about 43%; note: 0% is about no effect
AmpC no deterg: qHTS Inhibitors of AmpC Beta-Lactamase (assay without detergent); P00811; AmpC nitrocefin hydrolysis, absorbance 480 nm, 0.0001% Triton; Potency, µM (series often up to 57.1 µM), for inactives: at the highest dose activity change, negative = inhibition, actives largely listed as inhibitors; hit rate 0.52% among 330,000;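 note: potency is the fitted concentration of half-maximal effect; plate controls were no compound for no effect and no enzyme for full effect; nearly all actives have a fitted effect of over 20% in size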
Target sequence (P00811 whole entry, looked up): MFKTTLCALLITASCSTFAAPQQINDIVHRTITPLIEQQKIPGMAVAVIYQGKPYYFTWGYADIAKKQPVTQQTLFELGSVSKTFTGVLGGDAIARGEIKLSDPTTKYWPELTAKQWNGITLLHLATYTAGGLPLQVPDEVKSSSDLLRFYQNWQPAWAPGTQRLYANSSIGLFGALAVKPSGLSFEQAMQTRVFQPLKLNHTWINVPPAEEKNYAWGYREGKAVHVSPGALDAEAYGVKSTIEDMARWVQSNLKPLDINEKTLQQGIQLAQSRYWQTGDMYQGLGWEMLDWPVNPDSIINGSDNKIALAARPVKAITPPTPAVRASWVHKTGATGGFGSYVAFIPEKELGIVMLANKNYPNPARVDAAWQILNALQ
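20 mM phosphate pH 7.0 + 0.01% (detergent screen) or 0.0001% Triton X-100; 5.3 nM AmpC reagent; cpd preinc 15 min RT; nitrocefin (800 uM stock) to start; A480 q20 s × 4 min; Activity was normalised to no-enzyme and no-compound control wells.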
AmpC detergent: qHTS Inhibitors of AmpC Beta-Lactamase (assay with detergent). AmpC hydrolysis of nitrocefin, absorbance 480 nm, 0.01% Triton. Potency, µM (top dose mostly 114 µM), inactives show top-dose activity change, negative = inhibition, most hits filed as inhibitors. hit rate 0.041% among 370,000. AID 485294, 2010;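 note: potency is the fitted concentration of half-maximal effect; 0% = no-compound wells and -100% = no-enzyme wells; nearly all actives have a fitted effect of over 25% in size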
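AmpC (5.3 nM in the dispensed reagent) in 20 mM phosphate pH 7.0 with 0.01% (detergent screen) or 0.0001% Triton X-100 was preincubated with compounds for 15 min at room temperature. Nitrocefin was then added from an 800 uM solution, and hydrolysis was followed at 480 nm.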
CHX counter: Cycloheximide Counterscreen for Small Molecule Inhibitors of Shiga Toxin | hit rate 12% among 300,000 | cell reporter, cycloheximide protein synthesis inhibition counterscreen | max response, %; in the data active = max response mostly above about 13%, no sharp cut-off; inactive = mostly below about 14%; note: read at 38.3 µM for the half of the compounds with a filed dose; 0% is about no effect
NS1 function inh: qHTS Assay for Inhibitors of Influenza NS1 Protein Function | Potency, µM (series often up to 46.1 µM), without a hit: top-dose activity, positive = more growth | hit rate 0.4% among 270,000; calls by dose curve; note: potency is the fitted concentration of half-maximal effect; actives are rising curves; nearly all actives have a fitted effect of over 50% in size
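S. cerevisiae expressing influenza A NS1, grown in glucose, washed, then diluted 1:100 into pH 6.0 -URA galactose medium with 23 nl compound. Growth recovery read as OD600; NS1-free strain serves as control.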
The depositor's hits bear a star; i = inactive; u = inconclusive; x = no result given; + = active, no number. The sample as a whole holds a higher share of hits than the screen did. Unless noted, calls come from the whole dose curve; as a rule, active = well fitted curve in the direction sought with a large enough effect; inconclusive = small, poorly fitted or top-dose-only effect, or another doubt; inactive = no such curve, though single readings can be large; an effect the other way counts as inactive or inconclusive.

SMILES	Shiga inhibitor	AmpC no deterg	AmpC detergent	CHX counter	NS1 function inh
Cc1cccc(/C(N)=N/OC(=O)c2ccc(Cl)cc2Cl)c1	72*	-21%	-2%	70*	-26%
Cc1ccc(Cn2cc(SCC(=O)Nc3nccs3)c3ccccc32)cc1	33	-50%	u	24*	6%
CN(C(=O)c1ccco1)c1nnc(-c2ccc(F)cc2)s1	85*	-15%	-6%	51*	-31%
N#Cc1nc(-c2cccc3ccccc23)oc1NCC1CCCO1 (stereo not drawn)	65*	63%	-8%	52*	-4%
CC(C)OC(=O)c1ccc2nc3ccccc3nc2c1	125*	-15%	-1%	87*	-10%
COc1ccc(/C=C/C2=NN(C)C(=O)CC2)cc1	54*	-14%	5%	34*	x
CCC(Sc1nc(=O)cc(N)n1CCc1ccccc1)C(=O)Nc1cc(C)on1 (stereo not drawn)	2	2.8µM*	u	-2	u
COC(=O)[C@@H](Cc1ccccc1)NC(=O)Cn1cnc2c(SC)nc(N)nc21	x	-9%	x	x	x
O=C(NC1CCSc2ccccc21)c1ccccc1F (stereo not drawn)	54*	-15%	4%	31*	-8%
COC(=O)Cc1nnc(SCC(=O)Nc2ccccc2)c2ccccc12	-7	-12%	-3%	-1	28%
O=C(CCc1ccccc1)NCCSc1ccccc1	95*	4%	-10%	31*	x
COc1ccc(N2CCN(C(=O)Cc3ccc(Cl)cc3)CC2)cc1	-6	22%	-8%	-4	-15%
O=[N+]([O-])c1cccc2ccc(/C=C/c3ccc(C(F)(F)F)cc3)nc12	31	-17%	-10%	21*	4%
Cc1cccc(NC(=O)Cn2c(=O)n(Cc3nc(-c4ccccc4)no3)c(=O)c3ccccc32)c1	x	x	2%	x	x
CCN(C(=O)CN1C(=O)COc2ccc(S(=O)(=O)N3CCCCCC3)cc21)c1cccc(C)c1	-2	146%	4%	2	-15%
C/C(=N\NC(=O)C1COc2ccccc2O1)c1ccccn1 (stereo not drawn)	24	-18%	u	16*	-41%
O=c1[nH]c(/C=C/c2ccccc2F)nc2ccccc12	71*	-14%	-12%	34*	-3%
COc1ccc(Cl)cc1NC(=O)CSC1=Nc2ccccc2C2=NC(CC(=O)NCc3ccc4c(c3)OCO4)C(=O)N12 (stereo not drawn)	x	x	-5%	x	x
O=C(CSc1nnc(NC(=O)c2ccccc2Cl)s1)NC1CC1	61*	-2%	-5%	39*	4%
COc1cccc(-c2cc(C(=O)NCC3CCCO3)on2)c1 (stereo not drawn)	48*	-11%	0%	36*	-16%
CCOC(=O)c1ccc(NC(=O)CSCc2ccco2)cc1	32*	-35%	-11%	13*	-32%
CCOc1ccc(CNC(=O)c2cnc3sc(N(CC)CC)nn3c2=O)cc1	x	x	17%	x	x
CC(=O)NC(=C(Cl)Cl)S(=O)(=O)c1ccccc1	66*	3%	u	36*	x
CCOc1ccccc1Nc1nc(-c2cccc(Cl)c2)c2c(n1)-c1ccccc1OC2	x	x	-5%	x	x
CCOc1ccc(NC(=O)CCS(=O)(=O)c2ccc(Br)s2)cc1	x	x	-3%	x	x
SMILES	Shiga inhibitor	AmpC no deterg	AmpC detergent	CHX counter	NS1 function inh
O=C(CN1CCOCC1)Nc1nc2ccc(Br)cc2s1	77	-2%	3%	27	-2%
O=C(O)C1=C[C@@H](C2CC2)C[C@@H](OCc2ccc(CO)cc2)O1	6	-11%	0%	1	0%
C/C(=N\NC(=O)c1cc(O)ccc1O)c1cccc(NC(=O)c2ccc(Cl)cc2)c1	78*	-46%	2%	47*	-10%
CCOc1ccccc1NC(=O)c1nc(-c2ccccc2)oc1C	21	-15%	3%	6	x
CSC1=NC(C)(C)C=C(/C=C/c2ccc(Cl)cc2Cl)N1	33	-16%	u	15	x
Cc1ccc(CNC(=O)C2CCN(S(=O)(=O)c3ccc4[nH]c(=O)ccc4c3)CC2)cc1	x	x	-7%	x	x
COc1ccc(C2CC(c3ccccc3)=NN2C(=O)CCC(=O)O)cc1 (stereo not drawn)	-2	-19%	-8%	-2	11%
CSCCC(NC(=O)c1ccccc1Cl)C(=O)N(C)Cc1cccs1 (stereo not drawn)	-2	14%	-5%	-2	3%
Cc1cccc(-c2nc(C#N)c(N3CCCCC3)o2)c1	37*	-14%	6%	27*	-3%
c1ccc(C[n+]2c(-c3ccccc3)csc2Nc2ccccc2)cc1	36	-22%	u	15*	-6%
Cc1cccc(Nc2nnc(SCC(=O)NC(=O)Nc3ccc4c(c3)OCCO4)s2)c1	-9	-16%	-10%	10	27%
Cc1occc1C(=O)N=Nc1c(O)[nH]c2ccc(Br)cc12	75*	-9%	2%	33*	0%
Cc1ccc(N(C)C(=O)Cn2cnc3onc(-c4ccc(F)cc4)c3c2=O)cc1C	x	x	-5%	x	x
COc1ccc2c3c(c(=O)oc2c1)C1O[C@](c2ccsc2)(Cc2cc(C#N)ccc21)O3	i	5µM*	u	-3	23%
CC1C(=O)NN=C1C(=O)N/N=C\c1ccc(O)cc1O (stereo not drawn)	30	-16%	2%	24*	7%
Cc1cc(C(=O)N/N=C/c2c(C)[nH]n(-c3ccccc3)c2=O)n[nH]1	-7	-5%	3%	9	-9%
COc1ccccc1C/C(N)=N/OC(=O)c1ccc(C)c([N+](=O)[O-])c1	5	-35%	1%	-4	-175%
O=c1c(-c2ccccc2)c1-c1ccccc1	104*	-10%	-5%	65*	x
COc1cc(/C=N/NC(=O)c2ccncc2)ccc1O	10	-4%	-8%	2	0%
Clc1ccc(-c2csc(N/N=C\c3cccnc3)n2)cc1	11	-20%	u	28*	6%
CCCc1cc(C(=O)N/N=C/c2cccn2C)cs1	110*	-31%	11%	62*	-9%
COc1ccc(N2CC(NC(=O)CCCc3ccccc3)CC2=O)cc1 (stereo not drawn)	x	x	0%	x	x
Cc1cccc(N2CCN(C(=O)C(Cc3ccccc3)NC(N)=O)CC2)c1C (stereo not drawn)	12	96%	-3%	-3	6%
COc1ccc(C2C(=O)N(C3CCC(C)CC3)CC(=O)N2CCC2=CCCCC2)cc1OC (stereo not drawn)	x	x	5%	x	x
COc1ccc(NC(=O)CCc2nc3c(C)nn(-c4ccc(C)cc4)c3n(C)c2=O)c(OC)c1	x	x	21%	x	x
CCc1ccccc1NC(=O)c1ccc2nc(N3CCOCC3)sc2c1	-1	-2%	-3%	0	-12%
